The subject of experiment [1] is HaCat. Description: Cytotoxic Profiling of Annotated Libraries Using Quantitative High-Throughput Screening (AID 1296008). Further: nearly all actives have a fitted effect of over 60% in size. On max response: on the % scale 0 is the no-effect control and ±100 the full control effect. The conditions noted are these: Five cell lines viability, CellTiter-Glo ATP luminescence, 48-72 h; max response: hits give low values. The method, boiled down: (§1)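 Cells exposed to compounds for 48 or 72 hr at 37 degrees Celsius. Viability read as ATP-coupled luminescence with CellTiter-Glo after 10 min at room temperature.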

For experiment [2], the system named is KB-3-1. The description is as above. The following applies: Five cell lines viability, CellTiter-Glo ATP luminescence, 48-72 h; max response: hits give low values. The method, boiled down: as §1
Experiment [3] concerns NIH3T3. Described as above. The conditions noted are these: Five cell lines viability, CellTiter-Glo ATP luminescence, 48-72 h; max response: hits give low values. The method, boiled down:
as §1
(Cellular ATP, detected with luciferase, serves as a proxy for viable cell number.)

The test system of experiment [4] is C33A. Description: Primary qHTS to identify gynecologic anti-cancer compounds using libraries of approved drugs and bioactive compounds (AID 1345084). Further: nearly all actives have a fitted effect of over 55% in size. Further: potency means the concentration at half of the fitted maximal effect. On activity change, negative = cytotoxicity: on the % scale 0 is the no-effect control and ±100 the full control effect. The following applies: Gynecologic cancer cell panel viability, ATPlite luminescence, 48 h; series mostly up to 57.5 µM. In short, it runs like this: (§2)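 Five-point cytotoxicity, 48 h drug exposure at 37 C, 5% CO2, on cells seeded 16 h beforehand. ATP content read by ATPlite luminescence.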
For orientation: qHTS replaces the single test concentration by a dilution series.

Experiment [5] has as its system CAOV3. The experiment is described as above. The conditions noted are these: Gynecologic cancer cell panel viability, ATPlite luminescence, 48 h; series mostly up to 57.5 µM. The method, boiled down: as §2
The subject of experiment [6] is CASKI. Described as above. The conditions noted are these: Gynecologic cancer cell panel viability, ATPlite luminescence, 48 h; series mostly up to 57.5 µM. The method, boiled down:
as §2

The subject of experiment [7] is Es-2. The description is as above. The following applies: Gynecologic cancer cell panel viability, ATPlite luminescence, 48 h; series mostly up to 57.5 µM. In short, it runs like this:
as §2

The test system of experiment [8] is HeLa. The experiment is described as above. The conditions noted are these: Gynecologic cancer cell panel viability, ATPlite luminescence, 48 h; series mostly up to 57.5 µM. In short, it runs like this: as §2
In experiment [9] the test system is Hek293T. The experiment is described as above. The conditions noted are these: Gynecologic cancer cell panel viability, ATPlite luminescence, 48 h, control line for the selectivity index; series mostly up to 57.5 µM. The method, boiled down: as §2
In experiment [10] the test system is OV90. The experiment is described as above. The conditions noted are these: Gynecologic cancer cell panel viability, ATPlite luminescence, 48 h; series mostly up to 57.5 µM. In short, it runs like this: as §2
Experiment [11] deals with PA-1. The experiment is described as above. The conditions noted are these: Gynecologic cancer cell panel viability, ATPlite luminescence, 48 h; series mostly up to 57.5 µM. The method, boiled down:
as §2

Experiment [12] has as its system JEG-3. The experiment is described as above. The following applies: Gynecologic cancer cell panel viability, ATPlite luminescence, 48 h; series mostly up to 57.5 µM. The method, boiled down: as §2
For experiment [13], the system named is HACAT. The experiment is described as follows: qHTS assay to identify novel small-molecules to repurpose for Merkel cell carcinoma treatment (AID 1296009). Further: nearly all actives have a fitted effect of over 60% in size. The following applies: MCC and control cell lines, CellTiter-Glo viability, 72 h; at 44.8 µM (top of the series) unless noted. The method, boiled down:
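Cells were treated for 72 hr at 37 degree celsius with compounds in 8- or 11-point dose response. Viability was read by CellTiter-Glo luminescence, normalized to no-cell (cytotoxicity) and DMSO controls.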

These results are taken from PubChem BioAssay (NCATS).

Results filed as inconclusive are left out. Values without a mark were called inactive. The source made the active and inactive calls. The call rests on the fitted dose curve; in most records, active means well fitted curve in the direction sought with a large enough effect; inconclusive means small, poorly fitted or top-dose-only effect, or another doubt; inactive means no such curve, though single readings can be large; an effect the other way counts as inactive or inconclusive.

In the case of `NC(=O)C1=CC2C3C=CC2C(OC3=O)O1` (stereo not given), the max response in experiment [1] is -28.3%; in [2], 5.92%; in [3], 3.24%. In addition, the Potency result in [4], in experiment [5], in [6], in experiment [7], in experiment [8] and in experiment [9] was “inactive” each time. Also, the Potency entry in experiment [10] and in experiment [11] was “inactive” throughout.

With `NC(=O)c1nc(Nc2ccccc2)sc1NC(=O)C1CCCCC1`, the max response was -27.5% in [1] and -18.8% in [3]. Also, in experiment [2], the compound was called inactive. The Potency entry in [4], in experiment [5], in experiment [6], in [7], in experiment [8] and in experiment [9] was “inactive” in each case. In addition, the Potency entry in experiment [12], in experiment [10] and in experiment [11] was “inactive” each time.

As to `C=C1C(=O)O[C@@H]2[C@H]1CCC(C)=C(CCC(=O)O)[C@@]2(C)O`, the values for the max response in [1] and in [3] were 2.79% and -62.1%, respectively. Moreover, the outcome in experiment [2] was inactive. Besides, the Potency entry in experiment [4], in experiment [5], in [6], in experiment [7], in experiment [8] and in [9] was “inactive” each time. The Potency entry in experiment [12], in [10] and in experiment [11] was “inactive” in each case.

On to `S=C(c1ccc(-c2ccc(Cl)c(Cl)c2)o1)N1CCCCC1`, for which the outcome in experiment [1] and in experiment [13] was inactive. The max response was 6.89% in [2] and 2.68% in [3]. For the same compound, the Potency entry in experiment [4], in experiment [5], in experiment [6], in experiment [7], in experiment [8] and in experiment [9] was “inactive” throughout. Besides, the Potency entry in [12], in experiment [10] and in [11] was “inactive” throughout.

With `CC(CCC1(O)OC2CC3C4CC=C5C[C@@H](O[C@@H]6O[C@H](CO)[C@@H](O[C@@H]7O[C@@H](C)[C@H](O)[C@@H](O)[C@H]7O)[C@H](O)[C@H]6O[C@@H]6O[C@@H](C)[C@H](O)[C@@H](O)[C@H]6O)CC[C@]5(C)C4CC[C@]3(C)[C@@]2(O)[C@@H]1C)CO[C@@H]1O[C@H](CO)[C@@H](O)[C@H](O)[C@H]1O` (stereo not given in full), the call in experiment [1] and in experiment [2] was inactive. For the same compound, the max response in [3] is 4.51%. The outcome in [13] is “inactive [at 9.27 µM]”. Further, the activity change, negative = cytotoxicity in experiment [4] is -5.46% [at 11.6 µM]; in experiment [6], 14.6% [at 11.6 µM]; in [7], 10.8% [at 11.6 µM]; in [8], 4.9% [at 11.6 µM]; in [9] it was 7.85% [at 11.6 µM]; in experiment [12], 5.47% [at 11.6 µM]. In addition, the activity change, negative = cytotoxicity in experiment [10] is 3.45% [at 11.6 µM]; in [11], 19.4% [at 11.6 µM]. The Potency in [5] was 1 µM (active).

As to `CN1CCN(C(=O)CN[C@@H]2C[C@H]2c2ccc(OCc3ccccc3)cc2)CC1`, the max response in [1] was -3.34%; in [2], -22.7%; in experiment [3], -9.45%. Besides, the Potency result in experiment [4], in experiment [5], in experiment [6], in [7], in experiment [8] and in experiment [9] was “inactive” in each case. Besides, the Potency result in experiment [12], in experiment [10] and in experiment [11] was “inactive” throughout.

With `C=C1C(=O)O[C@@H]2C[C@H](C)C3=CC(=O)[C@H](O)[C@@]3(C)C[C@H]12`, the max response is 1.47% in experiment [1], 7.17% in [2] and -23.3% in experiment [3]. The Potency result in [4], in experiment [5], in experiment [6], in [7], in experiment [8] and in experiment [9] was “inactive” throughout. In addition, the Potency result in [12], in experiment [10] and in [11] was “inactive” in each case.

With `Cc1ccc(-c2cn3c4c(sc3n2)CCCC4)cc1`, the compound was called inactive in [1] and in [13]. The max response in experiment [2] was -4.88%; in [3], -12.5%. The Potency in experiment [5] was 10 µM (active); in [6], 17.8 µM (active); in experiment [7], 11.2 µM (active); in experiment [8], 12.6 µM (active); in experiment [9], 12.6 µM (active).

`COc1ccc(-n2c(SCCCN3C(=O)c4cccc5cccc(c45)C3=O)nnc2-c2ccncc2)cc1`: the call in experiment [1] and in experiment [13] was inactive. The max response is -1.97% in [2] and -2.58% in experiment [3]. Further, the Potency entry in [4], in [5], in experiment [6], in [7], in [8] and in [9] was “inactive” throughout. Also, the Potency entry in experiment [12], in [10] and in experiment [11] was “inactive” in each case.

Take `NC(N)=N/N=C/c1ccccc1Cl`: the max response in [1] is -18.8%; in [2], -14.8%; in experiment [3], -25.1%. Besides, the Potency entry in [4], in experiment [5], in experiment [6], in experiment [7], in experiment [8] and in [9] was “inactive” throughout. For the same compound, the Potency entry in experiment [12], in experiment [10] and in [11] was “inactive” in each case.

Consider `O=c1cc(N2CCN(c3cccc(C(F)(F)F)c3)CC2)[nH]c(=O)n1C1CCCCC1`, for which the max response in experiment [1] was -21.7%; in [3], -29.2%. For the same compound, the call in experiment [2] was inactive. Besides, the Potency result in [4], in [5], in experiment [6], in experiment [7], in experiment [8] and in experiment [9] was “inactive” each time. Moreover, the Potency result in [12], in [10] and in [11] was “inactive” in each case.

With `CCOC(=O)C1(CCOc2ccccc2)CCN(Cc2ccc(O)c(Cl)c2)CC1`, the max response in [1] was 0.37%; in [2], -15.3%; in experiment [3] it was -16.4%. The Potency entry in experiment [4], in experiment [5], in experiment [6], in [7], in [8] and in [9] was “inactive” each time. In addition, the Potency result in experiment [12], in [10] and in [11] was “inactive” in each case.

With `CC(=O)OC1CC2(C)C(CCC(C)C23Cc2c(O)cc(CO)c(C=O)c2O3)C(C)(C)C1O` (stereo not given), the call in [1] was inactive. Besides, the figures for the max response in experiment [2] and in [3] were 1.75% and 1.46%, respectively. Besides, in experiment [13], the outcome is “inactive [at 17.4 µM]”. Also, the Potency result in experiment [4], in experiment [6], in experiment [7], in [8], in [9] and in [12] was “inactive” each time. For the same compound, the Potency entry in experiment [10] and in [11] was “inactive” in each case.
